Data published in PubChem BioAssay (NCI).
“And” between values parts separate entries of the source, which are not always exact repeats. Equal values may be shown once. About 83,000 compounds went through this panel and 20% of them were active in at least one assay; those are over-represented in the sample as a whole.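 Compound tested at a single concentration for 48 hours in 96-well plates; a percent growth value below 10 was scored as active.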 The source made the active and inactive calls.

How the values were obtained:
Assay in all cases: NCI-60 one-dose screen, 48 h (100 = growth as untreated, 0 = no growth, -100 = all killed)
SK-MEL-2 melanoma = tested on: SK-MEL-2 melanoma
EKVX NSCLC = tested on: EKVX NSCLC
SN12C renal = tested on: SN12C renal
UO-31 renal = tested on: UO-31 renal
TK-10 renal = tested on: TK-10 renal
ACHN renal = conditions: 10 µM unless noted
CAKI-1 renal = conditions: 10 µM unless noted
A498 renal = tested on: A498 renal
CCRF-CEM leukemia = conditions: 10 µM unless noted
MOLT-4 leukemia = tested on: MOLT-4 leukemia
SR leukemia = tested on: SR leukemia
RPMI-8226 leukemia = conditions: 10 µM unless noted
OVCAR-8 ovarian = tested on: OVCAR-8 ovarian
OVCAR-5 ovarian = tested on: OVCAR-5 ovarian
OVCAR-4 ovarian = tested on: OVCAR-4 ovarian
SK-OV-3 ovarian = tested on: SK-OV-3 ovarian
IGROV1 ovarian = tested on: IGROV1 ovarian
OVCAR-3 ovarian = tested on: OVCAR-3 ovarian
HS 578T breast = tested on: HS 578T breast
NCI/ADR-RES ovarian = tested on: NCI/ADR-RES ovarian

Measured: growth

COC(=O)c1nc(-c2ccc(C)cc2)oc1S(=O)(=O)c1ccc(Cl)cc1
active: CCRF-CEM leukemia -15.8% | MOLT-4 leukemia; 10 µM unless noted -21% | SR leukemia; 10 µM unless noted -15.7%
inactive: SK-MEL-2 melanoma; 10 µM unless noted 102% | EKVX NSCLC; 10 µM unless noted 108% | SN12C renal; 10 µM unless noted 83.6% | UO-31 renal; 10 µM unless noted 75.1% | TK-10 renal; 10 µM unless noted 93.5% | ACHN renal 80.4% | CAKI-1 renal 95% | A498 renal; 10 µM unless noted 113% | RPMI-8226 leukemia 81.2% | OVCAR-8 ovarian; 10 µM unless noted 94.2% | OVCAR-5 ovarian; 10 µM unless noted 96.3% | OVCAR-4 ovarian; 10 µM unless noted 100% | SK-OV-3 ovarian; 10 µM unless noted 97.4% | IGROV1 ovarian; 10 µM unless noted 89.3% | OVCAR-3 ovarian; 10 µM unless noted 107% | HS 578T breast; 10 µM unless noted 105% | NCI/ADR-RES ovarian; 10 µM unless noted 105%

CN1CCN(CCNC(=O)c2cccc(CN3c4cccc5c4C(=Cc4cccnc43)N(C)C5=O)c2)CC1
active: CAKI-1 renal 8.78% | RPMI-8226 leukemia 2.26% | HS 578T breast; 10 µM unless noted -6.06%
inactive: SK-MEL-2 melanoma; 10 µM unless noted 62% | EKVX NSCLC; 10 µM unless noted 40.8% | SN12C renal; 10 µM unless noted 42.8% | UO-31 renal; 10 µM unless noted 14.3% | TK-10 renal; 10 µM unless noted 25.4% | ACHN renal 23.5% | A498 renal; 10 µM unless noted 30.9% | CCRF-CEM leukemia 47% | MOLT-4 leukemia; 10 µM unless noted 47.4% | SR leukemia; 10 µM unless noted 33.5% | OVCAR-8 ovarian; 10 µM unless noted 40.8% | OVCAR-5 ovarian; 10 µM unless noted 42% | OVCAR-4 ovarian; 10 µM unless noted 37.4% | SK-OV-3 ovarian; 10 µM unless noted 18.2% | IGROV1 ovarian; 10 µM unless noted 18.6% | OVCAR-3 ovarian; 10 µM unless noted 34.3% | NCI/ADR-RES ovarian; 10 µM unless noted 80.9%

CC[C@]12CN3CCc4c([nH]c5ccccc45)[C@@](C(=O)OC)(c4cc5c(cc4OC)N(C)[C@H]4[C@@](O)(C(=O)OC)[C@H](OC(C)=O)[C@]6(CC)C=CCN7CC[C@]54[C@@H]76)CC(C3)[C@H]1O2 (stereo partly drawn)
inactive: SK-MEL-2 melanoma; 10 µM unless noted 31% | EKVX NSCLC; 10 µM unless noted 28.4% | SN12C renal; 10 µM unless noted 29.1% | UO-31 renal; 10 µM unless noted 32.8% | TK-10 renal; 10 µM 27.6% | ACHN renal 40.5% | CAKI-1 renal 38.9% | MOLT-4 leukemia; 10 µM unless noted 25.7% | SR leukemia; 10 µM unless noted 14.4% | RPMI-8226 leukemia 20.5% | OVCAR-5 ovarian; 10 µM unless noted 49% | OVCAR-4 ovarian; 10 µM unless noted 28% | SK-OV-3 ovarian; 10 µM unless noted 22.1% | NCI/ADR-RES ovarian; 10 µM unless noted 82%
active: A498 renal; 10 µM unless noted -12.3% | CCRF-CEM leukemia 5.37% | OVCAR-8 ovarian; 10 µM unless noted 7.27% | OVCAR-3 ovarian; 10 µM unless noted -60.4% | HS 578T breast; 10 µM unless noted -25.1%
88% (inactive) and -96.5% (active): TK-10 renal; 100 µM

O=C(/C=C/c1cccc(Oc2ccc(Cl)cc2)c1)c1ccccc1
active: SK-MEL-2 melanoma; 100 µM -59.8% | EKVX NSCLC; 100 µM -79.6% | SN12C renal; 100 µM -63.7% | UO-31 renal; 100 µM -99.8% | TK-10 renal; 100 µM -99.2% | A498 renal; 100 µM -95.3% | MOLT-4 leukemia; 100 µM -2.97% | SR leukemia; 100 µM -25.1% | OVCAR-8 ovarian; 100 µM -50.8% | OVCAR-5 ovarian; 100 µM -82.2% | OVCAR-4 ovarian; 100 µM -80.1% | SK-OV-3 ovarian; 100 µM -93.7% | IGROV1 ovarian; 100 µM -49.9% | OVCAR-3 ovarian; 100 µM -94.3% | HS 578T breast; 100 µM -28.2% | NCI/ADR-RES ovarian; 100 µM -46.5%
inactive: SK-MEL-2 melanoma; 10 µM 109% | EKVX NSCLC; 10 µM 110% | SN12C renal; 10 µM 111% | UO-31 renal; 10 µM 86.2% | TK-10 renal; 10 µM 105% | ACHN renal 99.3% | A498 renal; 10 µM 99.2% | MOLT-4 leukemia; 10 µM 62.6% | SR leukemia; 10 µM 53.5% | OVCAR-8 ovarian; 10 µM 91.8% | OVCAR-5 ovarian; 10 µM 96% | OVCAR-4 ovarian; 10 µM 90.3% | SK-OV-3 ovarian; 10 µM 114% | IGROV1 ovarian; 10 µM 102% | OVCAR-3 ovarian; 10 µM 93.3% | HS 578T breast; 10 µM 97.5% | NCI/ADR-RES ovarian; 10 µM 98.8%

C=C1C(=O)O[C@H]2[C@H]1CC/C(COC(=O)NCCCCNC(=O)OC/C1=C/CC[C@@]3(C)O[C@H]3[C@H]3OC(=O)C(=C)[C@@H]3CC1)=C\CC[C@@]1(C)O[C@@H]21
active: CCRF-CEM leukemia -33.6% | MOLT-4 leukemia; 10 µM unless noted -14.8% | SR leukemia; 10 µM unless noted -1.79% | RPMI-8226 leukemia -28.3% | OVCAR-5 ovarian; 10 µM unless noted 4.4% | OVCAR-3 ovarian; 10 µM unless noted -8.75%
inactive: SK-MEL-2 melanoma; 10 µM unless noted 36.4% | EKVX NSCLC; 10 µM unless noted 89% | SN12C renal; 10 µM unless noted 19.6% | UO-31 renal; 10 µM unless noted 79.8% | TK-10 renal; 10 µM unless noted 20.1% | ACHN renal 57.5% | CAKI-1 renal 76.8% | A498 renal; 10 µM unless noted 95.1% | OVCAR-8 ovarian; 10 µM unless noted 12.5% | OVCAR-4 ovarian; 10 µM unless noted 31.1% | SK-OV-3 ovarian; 10 µM unless noted 94.2% | IGROV1 ovarian; 10 µM unless noted 48.9% | HS 578T breast; 10 µM unless noted 70.5% | NCI/ADR-RES ovarian; 10 µM unless noted 99.5%

CS(=O)(=O)Nc1cc(-c2ccc3ncnc(Nc4ccc(F)c(Cl)c4)c3c2)cnc1Cl
active: SK-MEL-2 melanoma; 10 µM unless noted -7.25% | EKVX NSCLC; 10 µM unless noted -3.92% | UO-31 renal; 10 µM unless noted -3.81% | TK-10 renal; 10 µM unless noted -14.5% | CAKI-1 renal 3.33% | A498 renal; 10 µM unless noted -59.3% | CCRF-CEM leukemia 9.76% | MOLT-4 leukemia; 10 µM unless noted -19.9% | SR leukemia; 10 µM unless noted 0.546% | RPMI-8226 leukemia -24% | SK-OV-3 ovarian; 10 µM unless noted -19.6% | IGROV1 ovarian; 10 µM unless noted -14.1% | OVCAR-3 ovarian; 10 µM unless noted -22.6% | HS 578T breast; 10 µM unless noted -11.5%
inactive: SN12C renal; 10 µM unless noted 10.2% | ACHN renal 14.6% | OVCAR-8 ovarian; 10 µM unless noted 15.8% | OVCAR-5 ovarian; 10 µM unless noted 15.3% | OVCAR-4 ovarian; 10 µM unless noted 17.6% | NCI/ADR-RES ovarian; 10 µM unless noted 34.2%
